Results: PubChem BioAssay (NCATS)
Where “and” joins values, the source holds several entries; their conditions need not be identical. Identical values can stand only once. Inconclusive results are not listed. Calls of active or inactive are those of the source. Unless noted, calls come from the whole dose curve; as a rule, active = well fitted curve in the direction sought with a large enough effect; inconclusive = small, poorly fitted or top-dose-only effect, or another doubt; inactive = no such curve, though single readings can be large; an effect the other way counts as inactive or inconclusive.

Columns and labels:
[1] = Cell Viability - BJ (AID 421; calls by dose curve;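 note: potency is the fitted concentration of half-maximal effect; cells exposed to compound for 40 hours at 37 °C before readout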); conditions: BJ fibroblast viability, qHTS
Method in brief: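 Cytotoxicity as drop in intracellular ATP (CellTiter-Glo, 20 min RT) after 40 hr compound exposure of BJ fibroblasts at 37 °C. Titrations scaled between DMSO and 100 uM tamoxifen, Hill-fitted for AC50.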

[2] = Cell Viability - N2a (AID 540); conditions: N2a mouse neuroblastoma cell viability; activity change, negative = cytotoxicity: at 92.2 µM (top of the series);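 note: plate controls were DMSO alone for no effect and tamoxifen control for full effect; nearly all actives have a fitted effect of over 45% in size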
Method in brief: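 Luminescent ATP signal (CellTiter-Glo, 20 min at room temperature) served as the viability read-out after N2a cells were treated with compounds for 40 hours at 37 °C. Concentration-response data were fitted to the Hill equation for AC50.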

[3] = Cell Viability - SH-SY5Y (AID 544); conditions: SH-SY5Y neuroblastoma cell viability; viability change, negative = cytotoxic: at 92.2 µM (top of the series); note: nearly all actives have a fitted effect of over 55% in size; note: potency is the fitted concentration of half-maximal effect
Method in brief: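 Luminescent ATP read-out (CellTiter-Glo) measures loss of viable SH-SY5Y neuroblastoma cells after 40 hr compound exposure at 37 °C. AC50 values derive from standard Hill modelling of qHTS concentration-response data.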

[4] = Cell Viability - Renal Proximal Tubule (AID 545); conditions: renal proximal tubule cells viability; activity change, negative = cytotoxicity: at 91.7 µM (top of the series) unless noted; note: nearly all actives have a fitted effect of over 40% in size; note: potency is the fitted concentration of half-maximal effect
Method in brief: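 Rat renal proximal tubule primary cells, 1000/well, exposed to compounds for 40 hr at 37 °C in complete medium; cellular ATP read by CellTiter-Glo luminescence. AC50 from concentration-response fitted with standard Hill equation.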

[5] = Cell Viability - Mesenchymal (AID 546); conditions: mesenchymal cells viability, qHTS; activity change, negative = cytotoxicity: at 91.7 µM (top of the series);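 note: cells exposed to compound for 40 hours before reading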
Method in brief: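 Normal human renal glomerulus-derived kidney mesenchymal cells, 1000 per well in complete medium, were treated with compounds for 40 hr at 37 °C. Viability was read as intracellular ATP by CellTiter-Glo luminescence; AC50 values came from Hill-equation fits of qHTS concentration-response data.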

[6] = Cellular Toxicity (caspase-3) HepG2 (AID 654); conditions: HepG2 caspase-3 activation, luminescence, 0% = DMSO only, 100% = tamoxifen; series mostly up to 92.2 µM;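 note: cells exposed to compound for 16 hours before reading; 0% = DMSO alone and 100% = caspase signal from 100 µM tamoxifen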
Method in brief: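 Cells plated 5 hr at 37 °C, compound added, incubated 16 hr at 37 °C. Caspase-Glo 3/7 reagent followed, 20 min at room temperature, then luminescence read. Activation scored as signal increase; AC50 from Hill fit.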

[7] = MultiTox-Fluor Cytotoxicity Assay - LYMP1-003 - Live Cells (AID 962); conditions: LYMP1-003 lymphoblastoid cells, MultiTox-Fluor live-cell protease fluorescence; series mostly up to 92.2 µM; note: potency is the fitted concentration of half-maximal effect
Method in brief: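 qHTS, 1536-well; 2500 cells/well LYMP1-003; 5 hr 37 C settle; cpd 16 hr 37 C; MultiTox-Fluor reagent 60 min RT; live-cell protease fluor. 405/510; Hill-fit AC50; tetraoctylammonium bromide pos. ctrl.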

[8] = Cell Viability - LYMP2-008 (AID 980); conditions: LYMP2-008 lymphoblastoid cell viability, qHTS; series mostly up to 92.2 µM; note: nearly all actives have a fitted effect of over 60% in size; note: potency is the fitted concentration of half-maximal effect;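 for activity change, negative = cytotoxicity: cells exposed to compound for 24 h at 37 °C; % is set by controls: 0 for no effect and ±100 for the full control effect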
Method in brief: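 qHTS, human lymphoblastoid line, 2500 cells/well; 5 hr preincubation, 24 hr compound, 37 C. CellTiter-Glo ATP luminescence. AC50 via Hill equation. Tetraoctylammonium bromide positive control.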

[9] = qHTS assay for environmental chemicals that activate the Aryl hydrocarbon Receptor (AhR) signaling pathway (AID 651777); conditions: 1A2-DRE human hepatoma cells, luciferase, 24 h; activation: active compounds read high; note: nearly all actives have a fitted effect of over 15% in size; note: potency is the fitted concentration of half-maximal effect; for activation: % of control where 0% means no effect
Method in brief: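 Induction of CYP1A2 transcription through AhR is detected by luciferase in 1A2-DRE hepatoma cells. Compounds or DMSO act for 24 hr at 37 C before a 30 min One-Glo step at room temperature.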

[10] = biological target: Peroxisome proliferator-activated receptor alpha (Homo sapiens) (UniProt Q07869); assay: qHTS assay for small molecule agonists of the peroxisome proliferator-activated receptor alpha (PPARalpha) signaling pathway (AID 651778); conditions: PathHunter PPARalpha complementation, chemiluminescence, 6 h; max response: active compounds read high; note: % of control where 0% means no effect
Method in brief: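 Cells plated at 2,000/well and held overnight at 37 C, 5% CO2, then compound added by pin tool for 6 hr; after PathHunter detection reagent and 60 min at room temperature, chemiluminescence from enzyme complementation was read.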

[11] = qHTS assay for small molecule agonists of the antioxidant response element (ARE) signaling pathway measured by Nrf2-dependant transcriptional activity - cell viability counter screen (AID 720653; active = well fitted curve in the direction sought with a large enough effect in the repeat runs; an effect the other way counts as inactive or inconclusive; note: % is set by controls: 0 for no effect and ±100 for the full control effect); conditions: ARE-bla HepG2 viability, CellTiter-Glo ATP luminescence, 16 h; max response: active compounds read low
Method in brief: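 ARE-bla HepG2 cells (2,000/well) rested 5 hrs at 37C/5% CO2, then exposed to compounds in DMSO for 16 hrs. Viability was read in the same wells as intracellular ATP by luminescence, 30 min at room temperature after reagent addition.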

[12] = Cell Viability - Hek293 (AID 427;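 active = compounds whose dose-response curve shows a full or clear partial loss of cell viability, called from curve shape rather than a numeric limit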;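 note: potency is the fitted concentration of half-maximal effect; cells exposed to compound for 40 hours at 37 °C before reading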); conditions: qHTS
Method in brief: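 Luminescent ATP content (CellTiter-Glo, 20 min at room temperature) was measured after a 40 hr, 37 °C compound exposure of HEK293 cells. AC50 values came from Hill-equation fits of qHTS concentration-response data normalized to DMSO and 100 uM tamoxifen.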

[13] = Cell Viability - MRC5 (AID 434; calls by dose curve;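 note: potency is the fitted concentration of half-maximal effect; potency reflects cytotoxicity seen as loss of intracellular ATP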); conditions: MRC5 lung fibroblast viability, qHTS
Method in brief: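 MRC5 normal human lung fibroblasts (1500/well) were treated with compounds for 40 hr at 37 °C in complete medium, and viable cells were measured as intracellular ATP by CellTiter-Glo luminescence. AC50 came from Hill fits, normalized to DMSO and 100 uM tamoxifen.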

[14] = biological target: Glucocorticoid receptor (Homo sapiens) (UniProt P04150); assay: GR-GFP Redistribution (AID 450;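 active = compounds whose dose series gives a full or clear partial fitted curve of increased nuclear translocation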; note: potency is the fitted concentration of half-maximal effect); conditions: U2OS GR-GFP nuclear translocation, laser cytometry, 2 h
[15] = Cellular Toxicity (caspase-3) Renal Proximal Tubule (AID 667); conditions: renal proximal tubule cells; at 91.7 µM (top of the series) unless noted;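 note: cells exposed to compound for 16 hours at 37 °C before detection; 0% = DMSO basal and 100% = 10 µM staurosporine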
Method in brief: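 Freshly isolated primary rat kidney proximal tubule cells, 1000/well, treated 16 hr at 37 °C, then Caspase-Glo 3/7 luminescence after 1 hr. Normalized to DMSO and 10 uM staurosporine; AC50 from Hill fit.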

[16] = MultiTox-Fluor Cytotoxicity Assay - LYMP1-002 - Live Cells (AID 955); conditions: LYMP1-002 lymphoblastoid live-cell protease fluorescence viability; series mostly up to 46.1 µM; note: potency is the fitted concentration of half-maximal effect; for viability change, negative = cytotoxic: % is set by controls: 0 for no effect and ±100 for the full control effect
Method in brief: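 Read-out is live-cell protease activity (cell-permeant GF-AFC substrate, fluorescence Ex/Em=405/510), where a decrease indicates acute toxicity. Human lymphoblastoid cells were treated 16 hours at 37 C in a concentration series, and AC50 values came from standard Hill modelling.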

[17] = biological target: Tumor necrosis factor (Homo sapiens) (UniProt P01375); assay: qHTS assay to identify small molecules that stimulate Tumor Necrosis Factor-alpha (TNF-alpha) secretion (AID 651757; active = well fitted curve in the direction sought with a large enough effect in the signal ratio; the % refers to the signal ratio; note: 0% is about no effect); conditions: Human cells, HTRF 665/615 ratio; series mostly up to 92.2 µM
Method in brief: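 Read-out is HTRF, a TR-FRET sandwich of cryptate- and XL665-labeled anti-TNF-alpha antibodies detecting cytokine secreted by THP-1 cells. Cells had been incubated with test compounds at 37 C for 17 hrs beforehand.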

Sequence of Tumor necrosis factor (Homo sapiens) (P01375 whole entry, looked up): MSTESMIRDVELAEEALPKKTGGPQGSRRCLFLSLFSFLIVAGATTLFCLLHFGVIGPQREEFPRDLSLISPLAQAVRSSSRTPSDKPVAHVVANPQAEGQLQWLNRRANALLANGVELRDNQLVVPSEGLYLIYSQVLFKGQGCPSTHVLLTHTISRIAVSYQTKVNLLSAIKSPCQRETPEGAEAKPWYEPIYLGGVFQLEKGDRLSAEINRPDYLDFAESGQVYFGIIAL
Sequence of Peroxisome proliferator-activated receptor alpha (Homo sapiens) (Q07869 whole entry, looked up): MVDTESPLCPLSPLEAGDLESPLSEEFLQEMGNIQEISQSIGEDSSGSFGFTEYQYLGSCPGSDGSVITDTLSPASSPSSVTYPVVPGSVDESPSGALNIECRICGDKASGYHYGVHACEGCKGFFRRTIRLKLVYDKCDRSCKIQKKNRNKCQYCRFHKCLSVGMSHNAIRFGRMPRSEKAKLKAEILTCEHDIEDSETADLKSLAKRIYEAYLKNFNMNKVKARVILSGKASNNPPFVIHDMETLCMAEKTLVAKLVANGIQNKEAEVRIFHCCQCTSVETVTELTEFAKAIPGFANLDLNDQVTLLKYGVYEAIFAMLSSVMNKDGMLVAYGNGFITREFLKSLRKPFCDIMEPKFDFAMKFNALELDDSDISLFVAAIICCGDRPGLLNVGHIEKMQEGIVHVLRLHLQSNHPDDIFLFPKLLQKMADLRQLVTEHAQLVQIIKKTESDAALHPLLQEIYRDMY
Sequence of Glucocorticoid receptor (Homo sapiens) (P04150 whole entry, looked up): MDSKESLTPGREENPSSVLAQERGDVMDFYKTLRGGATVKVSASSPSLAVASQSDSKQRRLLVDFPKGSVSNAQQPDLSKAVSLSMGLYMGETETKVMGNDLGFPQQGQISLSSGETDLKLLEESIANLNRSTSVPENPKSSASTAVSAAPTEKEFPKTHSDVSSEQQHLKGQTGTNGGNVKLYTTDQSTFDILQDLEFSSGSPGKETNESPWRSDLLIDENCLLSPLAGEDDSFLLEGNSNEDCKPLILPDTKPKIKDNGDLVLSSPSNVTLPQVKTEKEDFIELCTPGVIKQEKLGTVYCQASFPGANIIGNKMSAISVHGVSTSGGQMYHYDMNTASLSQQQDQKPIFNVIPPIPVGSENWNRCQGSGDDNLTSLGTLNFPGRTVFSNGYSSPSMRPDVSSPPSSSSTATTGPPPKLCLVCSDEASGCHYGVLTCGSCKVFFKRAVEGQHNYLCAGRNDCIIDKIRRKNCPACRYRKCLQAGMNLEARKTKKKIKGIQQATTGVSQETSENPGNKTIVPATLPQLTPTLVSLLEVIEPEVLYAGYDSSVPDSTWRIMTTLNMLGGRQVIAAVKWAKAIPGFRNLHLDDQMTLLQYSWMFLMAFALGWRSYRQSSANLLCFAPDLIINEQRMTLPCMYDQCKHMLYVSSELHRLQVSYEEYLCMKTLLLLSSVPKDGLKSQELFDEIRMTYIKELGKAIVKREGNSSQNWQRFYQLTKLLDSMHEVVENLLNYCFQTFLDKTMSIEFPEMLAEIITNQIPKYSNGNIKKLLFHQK

CC(C)CC(C)Nc1ccc(Nc2ccccc2)cc1 (centres undefined)
inactive: Potency [1] > 92 µM | Potency [5] | outcome [6] | activation [9] 10.8% | max response [10] -7.88% | max response [11] -3.35%
active: activity change, negative = cytotoxicity [2] -118% | Potency [3] 25.1 µM | activity change, negative = cytotoxicity [4] -106% | Potency [7] 50.1 µM | Potency [8] 39.8 µM

Cc1ccc(O)cc1C
inactive: Potency [1] > 92 µM | Potency [12] > 92 µM | Potency [13] > 92 µM | activation [9] 0.215% | max response [11] -2.94%

OC(Cc1ccccc1)(c1ccccc1)C1CN2CCC1CC2 (centres undefined)
inactive: Potency [14] > 20.6 µM

[Cd+2].[Cl-].[Cl-]
active: Potency [12] 51.2 µM | activity change, negative = cytotoxicity [2] -109% | Potency [4] 12.6 µM | Potency [8] 39.8 µM
inactive: Potency [13] > 92 µM | outcome [6] | caspase-3 activation [15] -13.6% | Potency [16] | Potency [7] | Potency [17] | activation [9] 0.0733% | max response [10] -8.85%

Nc1ccccc1C(=O)OCCc1ccccc1
inactive: Potency [1] > 92 µM | Potency [12] > 92 µM | Potency [13] > 92 µM | activity change, negative = cytotoxicity [2] -14.5% | Potency [3] | Potency [5] | outcome [6] | caspase-3 activation [15] -20.4% | Potency [16] | Potency [7] | Potency [8] | Potency [17] | max response [11] 0.51%
active: Potency [9] 44.7 µM

O=C(CCl)c1ccccc1
inactive: outcome [6] | caspase-3 activation [15] -4.24% | Potency [17] | activation [9] -0.199% and 2.38% | max response [10] -2.05% and -1.03% | max response [11] -32.5% and -9.07%
active: Potency [1] 39.2 µM | activity change, negative = cytotoxicity [2] -113% | Potency [3] 7.94 µM | activity change, negative = cytotoxicity [5] -109% | Potency [16] 31.6 µM | Potency [7] 39.8 µM | Potency [8] 12.6 µM

OC(c1ccc(Cl)cc1)(c1ccc(Cl)cc1)C(Cl)(Cl)Cl
inactive: Potency [1] > 92 µM | Potency [12] > 92 µM | Potency [13] > 92 µM | Potency [3] | Potency [4] | Potency [5] | outcome [6] | caspase-3 activation [15] 1.02% | Potency [16] | Potency [7] | Potency [8] | Potency [17] | max response [10] -0.474% | max response [11] -1.65%
active: activity change, negative = cytotoxicity [2] -118%

ClC1=C(Cl)C2(Cl)C3C(Cl)C(Cl)CC3C1(Cl)C2(Cl)Cl (centres undefined)
inactive: Potency [5] | outcome [6] | caspase-3 activation [15] 19% | Potency [16] | Potency [7] | Potency [8] | Potency [17] | max response [11] -13.1%
active: Potency [12] 72.7 µM | activity change, negative = cytotoxicity [2] -82.9% | viability change, negative = cytotoxic [3] -97.5%

N#CC(Cl)Cl
active: Potency [8] 12.6 µM
inactive: Potency [1] > 92 µM | Potency [12] > 92 µM | Potency [13] > 92 µM | activity change, negative = cytotoxicity [2] 13.8% | Potency [3] | Potency [4] | Potency [5] | outcome [6] | caspase-3 activation [15] -4.27% [at 91.7 µM, primary cells freshly taken from rat, solvent-only wells 0%, staurosporine 100%] | Potency [16] | Potency [7] | Potency [17] | activation [9] 1.8% | max response [10] -3.95% | max response [11] -22.9%

O=C(O)C1C(C(=O)O)C2(Cl)C(Cl)=C(Cl)C1(Cl)C2(Cl)Cl (centres undefined)
inactive: Potency [1] > 92 µM | Potency [12] > 92 µM | Potency [13] > 92 µM | activity change, negative = cytotoxicity [2] 14.3% | Potency [3] | Potency [4] | Potency [5] | outcome [6] | caspase-3 activation [15] -21% [at 91.7 µM, primary cells freshly taken from rat, solvent-only wells 0%, staurosporine 100%] | Potency [16] | Potency [7] | Potency [8] | Potency [17] | activation [9] 0.623% | max response [10] 10.1% | max response [11] 5.57%
